Measured values as given in PubChem BioAssay (Tox21).
Inconclusive results are not listed. A call without a number means that no potency is given here. Unmarked numbers belong to inactive results. Calls of active or inactive are those of the source. Calls follow the shape of the dose curve; as a rule, active = well fitted cell-killing curve with a large enough effect in the repeat runs; inconclusive = weak or mixed curves, or effect the other way; inactive = flat fitted curve, though single readings scatter.

Test: qHTS assay to identify small molecule agonists of the estrogen receptor beta (ER-beta) signaling pathway - cell viability counter screen (AID 1259380); also: nearly all actives have a fitted effect of over 30% in size
Conditions: ER-beta-bla HEK293T viability, CellTiter-Glo luminescence, 16 h; series mostly up to 92.4 µM
Source text: National Center for Advancing Translational Sciences [NCATS]
NIH Chemical Genomics Center [NCGC]
U.S. Environmental Protection Agency [EPA]
National Institutes of Environmental Health Sciences [NIEHS]
National Toxicology Program [NTP]
U.S. Food and Drug Administration [FDA]
Estrogen receptor (ER), a nuclear hormone receptor, plays an important role in development, metabolic homeostasis and reproduction. Two subtypes of ER, ER-alpha and ER-beta, have similar expression patterns with some uniqueness in both types. Endocrine disrupting chemicals (EDCs) and their interactions with steroid hormone receptors like ER causes disruption of normal endocrine function. To identify the compounds that activate ER signaling, an ER beta-UAS-bla GripTite cell line (Life Technologies, Madison, WI, USA) containing a beta-lactamase reporter gene under the control of an UAS response element was used to screen Tox21 10K compound library. The cytotoxicity of the Tox21 compound library against the ER-beta-bla cell line was tested in parallel by measuring the cell viability using CellTiter-Glo assay in the same wells.
Tox21 Assay Protocol Summary:
ER-beta-UAS-bla HEK293T cells were dispensed at 2,000 cells/5 uL of assay medium containing 2% charcoal stripped FBS per well into black wall/clear-bottom 1536-well plates using a Multidrop Combi (ThermoFisher Scientific, Waltham, MA) dispenser. After the assay plates were incubated at a 37C and 5% CO2 for 6 hr, 23 nL of compounds dissolved in DMSO, positive controls or DMSO only was transferred to the assay plate by a Pintool station (Kalypsys, San Diego, CA). The plates were incubated at 37C and 5% CO2 for 16 hr. Then 1 uL of LiveBLAzerTM B/G FRET substrate was added using a BioRAPTR FRD (Flying Reagent Dispenser, Aurora Discovery, San Diego, CA) and then the plates were incubated at room temperature for 2 hours, and fluorescence intensity was measured by an Envision plate reader (PerkinElmer, Shelton, CT). For cell viability readout that measures cytotoxicity, 4 uL/well of CellTiter-Glo reagent was added into the assay plates using a FRD. After 30 min incubation at room temperature, the luminescence intensity in the plates was measured using a ViewLux (PerkinElmer) plate reader.

SMILES | Potency | activity change, negative = cytotoxicity
CCCc1ncc(C[n+]2ccccc2C)c(N)n1 | inactive | 
CC(=O)c1ccc2ccccc2c1 | inactive | 
CC12CCC(C(=O)C1=O)C2(C)C (stereo not given) | inactive | 
C=CC(C)(CCC=C(C)C)OC(=O)CC (stereo not given) | inactive | 
CCOc1c(N2CCOCC2)cnn(C)c1=O | inactive | 
COCCOCC(OC)OC | inactive | 
Nc1ccncc1N | inactive | 
CC(C)c1ccc2ncccc2c1 | inactive | 
CC[N+](CC)(CC(=O)Nc1c(C)cccc1C)Cc1ccccc1 (tested in a mixture with another compound) | inactive | 
Cc1ccc(-c2ncc(Cl)cc2-c2ccc(S(C)(=O)=O)cc2)cn1 | inactive | 
CC1=NN(c2cc(S(=O)(=O)O)ccc2Cl)C(=O)C1N=Nc1ccccc1 (stereo not given) | inactive | 
CC/C=C\CCOC(C)OCC (stereo not given) | inactive | 
CC(C)COC(=O)c1ccc(N)cc1 | inactive | 
Cc1ccc(C(=O)c2ccccc2)cc1 | inactive | 
CC(N)C12CC3CC(CC(C3)C1)C2 (stereo not given) | inactive | 
NC(CCC(=O)O)C(=O)O (stereo not given) | inactive | 
CCCCN(CCC(=O)OCC)C(C)=O | inactive | 
CCN(CC#N)c1cccc(C)c1 | inactive | 
COCCOC[C@H](CC1(C(=O)NC2CCC(C(=O)O)CC2)CCCC1)C(=O)Oc1ccc2c(c1)CCC2 (stereo not given in full) | inactive | 
Cc1ccc(C(=O)Nc2ccc(S(=O)(=O)O)c3cc(S(=O)(=O)O)cc(S(=O)(=O)O)c23)cc1NC(=O)c1cccc(NC(=O)Nc2cccc(C(=O)Nc3cc(C(=O)Nc4ccc(S(=O)(=O)O)c5cc(S(=O)(=O)O)cc(S(=O)(=O)O)c45)ccc3C)c2)c1 | inactive | 

SMILES | Potency | activity change, negative = cytotoxicity
C1CCC2(CCCCO2)OC1 | inactive | 
CC1=C(C/C=C(\C)CCC[C@H](C)CCC[C@H](C)CCCC(C)C)C(=O)c2ccccc2C1=O | inactive | 
COc1cc(C(=O)OC(COCCC(C)C)CN2CCOCC2)cc(OC)c1OC (stereo not given) | inactive | 
CCCCCCCCCC[N+](C)(C)[O-] | inactive | 
Cc1cccc(C)c1NC(=O)CC12CCCN1CCC2 | inactive | 
C[N+]1(CC2COC(c3ccccc3)(c3ccccc3)O2)CCCCC1 (stereo not given) |  | 12% [at 19 µM]
CC(C#N)(CCC(=O)O)N=NC(C)(C#N)CCC(=O)O (stereo not given) | inactive | 
CO[C@@]1(NC(=O)CSC[C@@H](N)C(=O)O)C(=O)N2C(C(=O)O)=C(CSc3nnnn3C)CS[C@@H]21 | inactive | 
NO | inactive | 
CCCCCCCCCCOc1cc2c(=O)c(C(=O)OCC)c[nH]c2cc1OCC |  | 7.19% [at 8.39 µM]
N[C@@H](CCC(=O)O)C(=O)O | inactive | 
CCN[C@@H]1C[C@H](N)[C@@H](OC2OC(CN)=CCC2N)[C@H](O)[C@H]1O[C@H]1OC[C@](C)(O)[C@H](NC)[C@H]1O (stereo not given in full) |  | 6.54% [at 0.349 µM]
CC(C)(C)c1ccc(-c2ccc(C(C)(C)C)cc2)cc1 | inactive | 
CCN[C@H]1C[C@H](C)S(=O)(=O)c2sc(S(N)(=O)=O)cc21 | inactive | 
CC1OC1C1CCC2(C)OC2C1 (stereo not given) | inactive | 
C[C@H]1C[C@H]2[C@@H]3CCC4=CC(=O)C=C[C@]4(C)[C@H]3C(=O)C[C@]2(C)[C@@]1(O)C(=O)CO | inactive | 
Nc1ccccn1 | inactive | 
CC1CCC(CO)CC1 (stereo not given) | inactive | 
CC(COc1ccccc1)NN (stereo not given) | inactive | 
CC(=O)Nc1ccc(OCC(O)CNC(C)C)cc1 (stereo not given) | inactive | 
